Measurements published in PubChem BioAssay (Tox21).
Inconclusive results are not listed. Active and inactive are the calls of the source. Unless noted, calls come from the whole dose curve; as a rule, active = well fitted curve in the direction sought with a large enough effect in the repeat runs; inconclusive = weak or mixed curves; inactive = no such curve, though single readings can be large; an effect the other way counts as inactive or inconclusive.

Key:
[1] = qHTS assay to identify small molecule agonists of the vitamin D receptor (VDR) signaling pathway - cell viability counter screen (AID 743224); note: nearly all actives have a fitted effect of over 50% in size; note: potency is the fitted concentration of half-maximal effect
Procedure, shortened: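 VDR-bla cells were preincubated 4 h at 37C/5% CO2, then exposed to compounds for 16 h. After the 2 h room-temperature bla FRET read, CellTiter-Glo was added to the same wells and luminescence read after 30 min.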

[2] = qHTS assay to identify small molecule antagonists of the vitamin D receptor (VDR) signaling pathway - cell viability counter screen (AID 743225); note: nearly all actives have a fitted effect of over 50% in size; note: potency is the fitted concentration of half-maximal effect
Procedure, shortened: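 Same-well multiplex: following 16 h treatment of HEK 293T cells carrying a UAS-driven beta-lactamase reporter with compound and agonist (3 nM final), and a 2 h FRET substrate step, CellTiter-Glo was added and luminescence read after 30 min.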

[3] = qHTS assay to identify small molecule agonists of the NFkB signaling pathway - cell viability counter screen (AID 1159515; calls by dose curve; note: nearly all actives have a fitted effect of over 55% in size; note: potency is the fitted concentration of half-maximal effect)
Procedure, shortened: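 NFkB-bla ME-180 cells, 2,000/well, were plated overnight at 37 C, 5% CO2, then exposed to compounds in DMSO for 5 hr. After the bla FRET read, CellTiter-Glo was added to the same wells; luminescence was read after 30 min at room temperature.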

[4] = qHTS assay to identify small molecule agonists of the endoplasmic reticulum stress response signaling pathway - cell viability counter screen (AID 1159517; calls by dose curve; note: nearly all actives have a fitted effect of over 50% in size; note: potency is the fitted concentration of half-maximal effect)
Procedure, shortened: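 Cells, HeLa ESRE-bla; density, 1,500/well; dosing, 5 hr at 37 C, 5% CO2; readout, CellTiter-Glo luminescence after 30 min RT.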

[5] = qHTS assay to identify small molecule antagonists of the retinoid-related orphan receptor gamma (ROR-gamma) signaling pathway - cell viability counter screen (AID 1159520); note: nearly all actives have a fitted effect of over 50% in size; note: potency is the fitted concentration of half-maximal effect
Procedure, shortened: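 Cytotoxicity was read from cellular ATP (CellTiter-Glo luminescence) after 16 hr at 37 C with 1 uM doxycycline induction. The inducer was added 2 hr after compound transfer to Tet-on ROR gamma CHO cells.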

[6] = biological target: Nuclear receptor ROR-gamma (Homo sapiens) (UniProt P51449); assay: qHTS assay to identify small molecule antagonists of the retinoid-related orphan receptor gamma (ROR-gamma) signaling pathway (AID 1159521)
Procedure, shortened: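 Inducible-expression reporter assay: doxycycline (1 uM final) switched on RORγ in CHO cells bearing a ROR response element-luciferase construct, with test compounds present from 2 h beforehand. Decreased luminescence after 16 h defined antagonist activity.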

[7] = qHTS assay to identify small molecule agonists of the AP-1 signaling pathway - cell viability counter screen (AID 1159525; calls by dose curve; note: nearly all actives have a fitted effect of over 55% in size; note: potency is the fitted concentration of half-maximal effect)
Procedure, shortened: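 Luminescent ATP readout (Cell Titer Glo, 30 min RT), normalised to DMSO and tetra n-octyl ammonium bromide controls. Cells were ME-180 AP-1-bla in 0.5% dialyzed FBS Opti-MEM, with a 5 h, 37 °C compound exposure.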

[8] = qHTS assay to identify small molecule agonists of the RXR signaling pathway - cell viability counter screen (AID 1159529); note: nearly all actives have a fitted effect of over 50% in size; note: potency is the fitted concentration of half-maximal effect
Procedure, shortened: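 Counter screen: CellTiter-Glo luminescence. Cells: RXR-alpha-UAS-bla HEK 293T. Medium: 2% charcoal-stripped FBS. Treatment: 16 h, 37 C. Reagent incubation: 30 min, RT.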

[9] = qHTS assay to identify small molecule antagonists of the retinoid acid receptor (RAR) signaling pathway - cell viability counter screen (AID 1159551); note: nearly all actives have a fitted effect of over 35% in size; note: potency is the fitted concentration of half-maximal effect
Procedure, shortened: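 C3RL4 cells were seeded overnight at 37 C, then treated with compounds plus 1 uM (final) retinol for 6 h at 37 C. Viability was read as ATP by CellTiter-Glo luminescence after 30 min at room temperature.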

[10] = qHTS assay to identify small molecule agonists of the AP-1 signaling pathway (AID 1159526; calls by dose curve)
[11] = qHTS assay to identify small molecule antagonists of the estrogen related receptor (ERR) signaling pathway - cell viability counter screen (AID 1224818); note: potency is the fitted concentration of half-maximal effect;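 note: viability measured after 17.5 h of compound exposure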
Procedure, shortened: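 ERR reporter cells plated 6 h at 37 C/5% CO2, then compounds in DMSO pin-transferred and incubated 17.5 h at 37 C. Viability read as CellTiter-Fluor fluorescence after 30 min at 37 C.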

[12] = qHTS assay to identify small molecule agonists of the estrogen related receptor (ERR) signaling pathway (AID 1224820)
Procedure, shortened: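 ERR reporter cells (NTP line) plated 2,000/well, incubated 6 h at 37 C/5% CO2, then pinned with compounds in DMSO and held 18 h at 37 C. One-Glo added; luminescence read after 30 min at room temperature.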

[13] = test system: estrogen-related receptor alpha (ERRalpha) with PGC-1alpha coactivator, human; assay: qHTS assay to identify small molecule antagonists of the estrogen related receptor signaling pathway with the pleiotropic PPARgamma coactivator (PGC) (AID 1224821; calls by dose curve)
Procedure, shortened: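 Cells engineered for PGC/ERR signalling (line from NTP) were plated 6 h at 37 C/5% CO2, then exposed to DMSO-dissolved compound for 18 h at 37 C. Luciferase activity was read by One-Glo luminescence after 30 min at room temperature.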

[14] = qHTS assay to identify small molecule agonists of the estrogen related receptor signaling pathway with the pleiotropic PPARgamma coactivator (PGC) (AID 1224823)
Procedure, shortened: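 PGC/ERR reporter cells were seeded, rested 6 h at 37 C/5% CO2, then exposed to compounds in DMSO by pin transfer for 18 h at 37 C. Luciferase activity was read as luminescence after One-Glo reagent and 30 min at room temperature.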

[15] = qHTS assay to identify small molecule antagonists of the retinoic acid receptor (RAR) signaling pathway (AID 1159552; note: nearly all actives have a fitted effect of over 50% in size)
Procedure, shortened: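 Antagonism of retinol-induced RARE reporter activity was measured in C3RL4 cells. Exposure to compounds and 1 uM final retinol lasted 6 hr at 37 C, with luminescence as endpoint.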

[16] = qHTS assay to identify small molecule agonists of the retinoic acid receptor (RAR) signaling pathway (AID 1159553)
Procedure, shortened: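 C3RL4 cells carrying a RARE luciferase reporter were plated overnight at 37 C, then exposed to compounds in DMSO for 6 hr at 37 C and 5% CO2. Luminescence was read 30 min after luciferase reagent addition at room temperature.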

[17] = qHTS assay to identify small molecule antagonists of the estrogen related receptor (ERR) signaling pathway (AID 1224819)
Procedure, shortened: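 ERR reporter cells were plated at 2,000 cells/well and left 6 h at 37 C/5% CO2 before pin-tool transfer of compounds in DMSO. After 18 h at 37 C, One-Glo was added and luminescence was read 30 min later at room temperature.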

[18] = qHTS assay to identify small molecule antagonists of the estrogen related receptor signaling pathway with the pleiotropic PPARgamma coactivator (PGC) cell viability counter screen (AID 1224822; note: potency is the fitted concentration of half-maximal effect)
Procedure, shortened: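 PGC/ERR cells were seeded at 2,000 cells/well, rested 6 h at 37 C/5% CO2, then given compounds in DMSO by pin tool and incubated 17.5 h at 37 C. Viability came from CellTiter-Fluor fluorescence after 30 min.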

[19] = biological target: Retinoic acid receptor RXR-alpha (Homo sapiens) (UniProt P19793); assay: qHTS assay to identify small molecule agonists of the RXR signaling pathway (AID 1159527; calls by dose curve; note: nearly all actives have a fitted effect of over 35% in size)
Sequence of Retinoic acid receptor RXR-alpha (Homo sapiens) (P19793 whole entry, looked up): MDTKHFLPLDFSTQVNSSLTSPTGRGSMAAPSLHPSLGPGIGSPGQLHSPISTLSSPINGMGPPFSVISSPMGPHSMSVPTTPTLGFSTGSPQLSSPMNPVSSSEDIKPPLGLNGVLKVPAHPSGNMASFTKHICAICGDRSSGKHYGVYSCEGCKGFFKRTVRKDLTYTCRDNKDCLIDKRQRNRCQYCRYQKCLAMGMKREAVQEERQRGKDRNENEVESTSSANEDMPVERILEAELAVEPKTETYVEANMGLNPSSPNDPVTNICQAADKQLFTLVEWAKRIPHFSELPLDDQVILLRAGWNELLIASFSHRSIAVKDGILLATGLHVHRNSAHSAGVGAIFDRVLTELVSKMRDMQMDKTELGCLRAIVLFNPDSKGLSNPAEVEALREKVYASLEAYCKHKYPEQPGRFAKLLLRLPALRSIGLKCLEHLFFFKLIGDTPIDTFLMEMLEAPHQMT
Procedure, shortened: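 Compounds in DMSO were added to RXR-alpha-UAS-bla HEK 293T cells kept in 2% charcoal-stripped serum, and incubated 16 hr at 37 C with 5% CO2. Reporter signal came from a 2 hr B/G FRET substrate step.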

Measured: Potency

CCc1cc(SCc2sc(-c3ccc(C(F)(F)F)cc3)nc2CN2CCN(c3ccc(OC)cc3)CC2)ccc1OCC(=O)O
active: [1] 19.5 µM | [2] 7.76 µM | [3] 43.6 µM | [4] 54.9 µM | [5] 30.6 µM | [6] 13.7 µM | [7] 43.6 µM | [8] 3.89 µM
inactive: [9]

CCc1oc2ccccc2c1C(=O)c1cc(Br)c(O)c(Br)c1
inactive: [3] | [4] | [5] | [7] | [9]

O=C(Oc1ccccc1)c1ccccc1C(=O)Oc1ccccc1
inactive: [1] | [2] | [3] | [4] | [5] | [7] | [10] | [8] | [9]

C[C@]12CCC(=O)C=C1CC[C@@H]1[C@@H]2[C@@H](O)C[C@@]2(C)[C@H]1CC[C@]2(O)C(=O)COC(=O)CCC(=O)O
inactive: [1] | [2] | [3] | [4] | [5] | [7] | [10] | [8] | [9]

CCN(CC)CCCC(C)Nc1c2ccc(Cl)cc2nc2ccc(OC)cc12 (configuration not stated)
active: [2] 23.9 µM | [13] 16.8 µM
inactive: [3] | [4] | [5] | [7] | [9] | [11] | [12] | [14]

CCN(CCC#N)c1ccc(N=Nc2c(Cl)cc([N+](=O)[O-])cc2Cl)cc1
inactive: [1] | [3] | [4] | [5] | [7] | [9] | [15]

CCC(CN)=C(c1ccccc1)c1ccccc1
inactive: [3] | [4] | [5] | [7] | [8] | [9]

Fc1ccc([C@@H]2CCNC[C@H]2COc2ccc3c(c2)OCO3)cc1
inactive: [3] | [4] | [5] | [7] | [8] | [9] | [16]

C[n+]1cc2c3c(ccc2c2ccc4cc5c(cc4c21)OCO5)OCO3
active: [1] 0.58 µM | [3] 1.17 µM | [4] 1.31 µM | [5] 1.64 µM | [7] 2.08 µM | [8] 1.47 µM | [9] 3.66 µM | [11] 2.87 µM | [17] 3.1 µM | [13] 2.28 µM | [18] 0.944 µM
inactive: [12] | [14]

CN(C)[C@@H]1C(=O)C(C(N)=O)=C(O)[C@@]2(O)C(=O)C3=C(O)c4c(O)cccc4C[C@H]3C[C@@H]12
active: [6] 13.3 µM
not listed: [5] | [11] | [12] | [13] | [14] | [17] | [18]
inactive: all other assays above
